Experimental data taken from the supplement of paper PMC6555819.

How the values were obtained:
Assay in all cases: PBM binding z-score (relative to random genomic background probes); higher = stronger binding; sequences stand for … in GC…GCGATTGACAGCGTAGAATGAAGG
[1] = tested on: FXR:RXRa (NR concentration 270 nM, RXRa partner concentration 90 nM)
In short: (§1)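 Binding z-scores were set against random background probes. The data came from custom Agilent 4×180K protein-binding microarrays carrying double-stranded probes with 34-nt variable regions, incubated 1 h with ligand-free nuclear receptor dimers. Partner-specific antibodies detected binding, and scanned fluorescence was regression-normalized.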

[2] = tested on: LXRa:RXRa (NR concentration 270 nM, RXRa partner concentration 90 nM)
In short: as §1

[3] = tested on: LXRa homodimer (NR concentration 270 nM)
In short: as §1

[4] = tested on: LXRb:RXRa (NR concentration 270 nM, RXRa partner concentration 90 nM)
In short: as §1

[5] = tested on: LXRb homodimer (NR concentration 270 nM)
In short: as §1

[6] = tested on: PPARa:RXRa (NR concentration 270 nM, RXRa partner concentration 90 nM)
In short: as §1

[7] = tested on: PPARg:RXRa (NR concentration 180 nM, RXRa partner concentration 90 nM)
In short: as §1

[8] = tested on: PPARg:RXRa 270nM:90nM, anti-RXR (NR concentration 270 nM, RXRa partner concentration 90 nM)
In short: as §1

[9] = tested on: PPARg:RXRa 30nM:10nM, anti-RXR (NR concentration 30 nM, RXRa partner concentration 10 nM)
In short: as §1

[10] = tested on: PPARg:RXRa 90nM:30nM, anti-RXR (NR concentration 90 nM, RXRa partner concentration 30 nM)
In short: as §1

Sequence | PBM binding z-score [1] | PBM binding z-score [2] | PBM binding z-score [3] | PBM binding z-score [4] | PBM binding z-score [5] | PBM binding z-score [6] | PBM binding z-score [7] | PBM binding z-score [8] | PBM binding z-score [9] | PBM binding z-score [10]
ATCTCTAGGTAACAAGTTCACTGAAAGAGAGGAC | 1.15 | 1.44 | 1.22 | 1.56 | 0.913 | 2.74 | 2.49 | 2.9 | 1.37 | 2.56
CCAGACAGGTGAAAGGTAACTCAGTCTGGTACGC | 0.692 | 0.861 | -0.121 | 1.01 | -0.274 | 3.53 | 6.06 | 5.9 | 4.26 | 6.73
ATACCAAGGTGATCGTGAGGACGTTGATACTAAC | 0.587 | 0.135 | -0.00187 | 0.0444 | -0.331 | -0.0562 | 0.622 | 0.0338 | -0.0535 | -0.287
TGAATGAGGTTAAAGATGAGGGAACGTGGCGTCG | 2.79 | 2.16 | 0.0267 | 1.29 | 0.831 | 3.65 | 3.77 | 4.65 | 2.44 | 4.35
TCTAGTTGGTCACTGAGGTCACACACGACGGGTA | 4.03 | 3.64 | 2.55 | 3.59 | 0.98 | 4.32 | 3.24 | 3.98 | 3.27 | 3.68
TAGCCTAAGTCAGATCGGGCCAGTATACGCTATA | 0.0829 | -0.914 | -0.748 | -0.879 | -0.805 | -0.43 | 0.157 | -0.628 | -0.321 | -0.556
TCATATAGGTAATACAGGTCAAAGTCGGCATCTA | 3.34 | 5.45 | 7.33 | 4.42 | 1.69 | 4.33 | 3.55 | 4.08 | 4.34 | 4.27
GCGACTGGGGCAAAGCAGGTTACAATAAGGTTGG | 0.383 | 0.245 | -0.467 | 0.623 | -0.699 | 1.6 | 1.48 | 1.49 | 0.224 | 0.898
TCATATAGGTAAATGCTAGGTGCAAGTCCGATCT | 0.626 | 0.526 | 0.11 | 0.195 | 0.0143 | 1.05 | 0.562 | 2.08 | 3.84 | 2.96
CAAACTAGGTCAAGGTGAAAGTCGGTTTGTGCCA | 3.92 | 2.88 | 0.394 | 1.93 | 0.139 | 5.18 | 8.7 | 7.35 | 6.13 | 7.28
AGTCAAAGTTCAGGATGAGGTAACGTAAAGCACG | 4.14 | 3.93 | 1.07 | 2.02 | 0.238 | 3.58 | 4.66 | 4.92 | 2.26 | 3.84
TGAATGAGCTTAAAGATCAGGGAACGTGGCGTCG | -0.0785 | -0.405 | -0.642 | -0.65 | -0.626 | -0.428 | 0.39 | 0.417 | -0.0177 | 0.152
ATCGAAAGGTCGATGAGGTGAGTATACACCGTTT | 3.46 | 2.76 | -0.117 | 2.16 | 0.539 | 3.5 | 1.83 | 2.19 | 1.1 | 1.4
CCGAGTAGGTTTTGGGGCATTCAGGCAACGGTGA | 0.199 | 0.0127 | -0.127 | 0.177 | -0.134 | 0.31 | -0.0212 | 0.955 | -0.147 | 0.58
CTCGAAAGGTCGGTTGAGATGAGTATACGGATAA | 1.6 | 1.27 | 0.0638 | 1.32 | -0.0369 | 2.34 | 0.617 | 0.887 | 0.602 | 0.615
CCTTACGGGTCACTCCAAGTTATAGCATCGGAGT | 4.3 | 4.77 | 0.264 | 2.99 | 0.193 | 4.54 | 3.18 | 3.68 | 1.12 | 2.66
TTACCAAGGTGAAGGTAGTTGATCCCTCTGTAGA | 0.475 | 0.286 | -0.482 | 0.307 | -0.931 | 1.44 | 0.324 | 1.29 | 0.219 | 0.784
AGAATGAGGTGAAGATCAGGGAAACAGAATACAT | 0.903 | 0.457 | -0.113 | 0.85 | -0.114 | 2.91 | 2.33 | 2.21 | 0.859 | 1.5
CCTTACGGGTCACTGACAGGTTACAGCATTTGGA | 5.61 | 3.93 | 0.335 | 3.43 | -0.275 | 5.01 | 4.41 | 4.6 | 1.49 | 3.28
CGTCCAAGGTCAGTGCTAGGTCAGTGAAAGCATT | 4.03 | 3.44 | 0.709 | 2.75 | -0.278 | 3.28 | 1.44 | 2.57 | 0.1 | 1.31
GTACCAAGGTGAGTAGGTCGTTGATGAGTAGGCG | 0.04 | 0.0147 | -0.31 | -0.286 | -0.924 | 1.17 | 0.822 | 0.888 | -0.11 | 0.35
GCAGACAGGTGAAACGCAGGTAACTCTGGGTGGC | -0.204 | -0.034 | -0.674 | -0.472 | -1.14 | 0.489 | 0.484 | 0.284 | -0.673 | -0.347
TAGCCTAGGTCATTCAGGGGCCATTATAGAAAGC | 4.21 | 4.32 | 1.34 | 3.81 | 1.44 | 3.96 | 2.32 | 2.45 | 0.349 | 1.57
TTACGAAGGTGAGCTGAGGTCGTTGATCCAACTC | 2.65 | 1.46 | -0.333 | 0.8 | -0.914 | 1.52 | 0.0154 | 0.637 | -0.115 | 0.0816

Sequence | PBM binding z-score [1] | PBM binding z-score [2] | PBM binding z-score [3] | PBM binding z-score [4] | PBM binding z-score [5] | PBM binding z-score [6] | PBM binding z-score [7] | PBM binding z-score [8] | PBM binding z-score [9] | PBM binding z-score [10]
AGAATGAGGTTAAGATCAGCGAAACAGAATACAT | 2.2 | 1.69 | -0.0518 | 1.54 | -0.0572 | 3.72 | 2.3 | 2.38 | 0.794 | 1.74
CCGCGGAGGACAACAGGAGGTCAGAGCTGCCAGA | 1.23 | 2.08 | 1.98 | 1.49 | -0.659 | 2.17 | 0.34 | 0.0732 | -0.523 | -0.778
CCTGCTAGGTCATGGTCACCTAATCTACAGTATG | 3.67 | 2.86 | 0.345 | 2.19 | -0.376 | 3.56 | 3.28 | 3.54 | 1.07 | 2.72
ATTAGTTGGTCAGCTGAGGTCACACACAATTCGG | 3.77 | 3.68 | 3.19 | 3.95 | 1.13 | 3.96 | 2.32 | 2.81 | 1.44 | 2.13
ATCTCTAGGCAAGACTCAGTTCAGTGAAGAACGC | -0.14 | 0.0146 | -0.0156 | -0.438 | -0.221 | -0.499 | 0.011 | -0.156 | -0.193 | -0.262
CGAACTAGATCATCCAGGACAGTGAATACATTGA | 0.155 | -0.152 | 0.195 | -0.18 | 0.286 | -0.169 | 0.554 | -0.19 | 0.138 | -0.219
AGAATGAGGTTACCAAAGATAAGGGAAACGCTTG | 1.56 | 1.65 | -0.398 | 1.2 | -0.13 | 3.46 | 2.87 | 2.43 | 0.9 | 1.9
GGAACGAGGGCATTCGAGTTGATTGCATGGCGAT | 0.926 | 1.7 | -0.316 | 0.105 | -0.391 | 1.4 | 0.653 | 0.598 | -0.244 | 0.242
GCAGACAGCTGAAACGCAGGTAACTCAGGGTGGC | -0.689 | -0.548 | -0.369 | -1.06 | -1.49 | -0.559 | 0.436 | -0.461 | -0.695 | -0.928
AATACAGGGTCAGTAGGCCAGAGTAGGTACGAAT | 3.97 | 3.63 | 0.625 | 2.61 | 0.737 | 4.47 | 5.91 | 5.01 | 1.93 | 3.86
ACTAGTTGGTCAGGTGAGGTCACACACAATTCGG | 3.87 | 3.4 | 2.65 | 3.35 | 0.501 | 3.83 | 2.36 | 2.68 | 0.906 | 1.88
ACTAGCAGGCCAAGTTTGGGTCTCTCAAACAAAG | -0.742 | -0.825 | -0.773 | -0.616 | -0.908 | -0.417 | -0.897 | -0.524 | -1.1 | -0.853
GATACAGGGTCAAGTCCAGAGTACGCGTATTGAT | 7.3 | 4.84 | 0.0543 | 4.3 | 0.511 | 5.77 | 5.91 | 5.85 | 2.51 | 4.33
GGAACGAGGGAAAGTTGATAGCAGAGTTTGATGG | -0.31 | -0.575 | -0.354 | -0.799 | -0.711 | -0.252 | 0.626 | 0.9 | 0.276 | 0.845
CCTATTAGTTGACCATAAGTGCAACCGAAGCTCG | 0.669 | 0.833 | 1.25 | 0.757 | 1.09 | 0.517 | 0.672 | 0.74 | 0.581 | 0.574
AGAACGAGGGCACGCTGAGTTGATCGCAGAGTAG | 0.98 | 0.604 | -0.623 | 0.0852 | -0.872 | 2.16 | 1.93 | 1.66 | 0.193 | 0.789
ATCTCTAGGTAAAGATAGGTCAGTGAATGCAAAT | 0.743 | 5.46 | 1 | 2.53 | 0.609 | 1.87 | 0.963 | 1.24 | 0.668 | 0.741
TCATATAGGTAAATGCTAGGTGAAAGTTCGATCT | 1.23 | 1.18 | 0.931 | 1.27 | -0.0844 | 2.74 | 3.2 | 4.57 | 4.77 | 4.78
CCTCGTTGGTCAGGAGGTCACACACCGGATATGA | 3.4 | 3.49 | 1.96 | 3.4 | 0.47 | 4.22 | 2.29 | 2.99 | 0.71 | 2.06
TCTATGAGTTGATTAGGGCAACCGAAACAGCGGA | 0.319 | 0.351 | -0.0686 | 0.151 | -0.328 | 1.07 | 0.39 | 1.31 | 2.32 | 1.65
AGTCAAAGTTCACTAGGTAACTTAAGATTCAGCT | 5.3 | 5.02 | 3.26 | 3.15 | 1.21 | 4.91 | 6.82 | 6.55 | 3.6 | 5.72
ACAGAGAGGTGAGTGAAGGTAACTCAGCTGGACG | 0.855 | 0.573 | -0.279 | 0.265 | 0.454 | 1.26 | 0.736 | 0.54 | -0.194 | 0.056
AGAACGAGGACACGCTGAGTTGATAGCAGAGTAG | 0.477 | -0.638 | -0.296 | -0.945 | -0.622 | -0.44 | 0.748 | -0.466 | 0.251 | -0.327
TCAGACAGGTGAAGGTAACTCAGGTACGCAGTCG | 0.942 | 1.82 | -0.0918 | 1.2 | -0.116 | 1.34 | 0.719 | 2.37 | 3.89 | 2.98
